Laboratory results reported in the supplement of paper PMC10849652.
About 8,800 targets were measured; listed, in parts, are those with a hit and a random draw of the rest. About 0.5% of all pairs of compound and target were hits. Unmarked numbers belong to inactive results.

Compound: Cc1ncc(-c2ccnc(Nc3ccc(S(C)(=O)=O)cc3)n2)n1C(C)C
Test: log2 fold change, soluble protein after heating vs DMSO (PISA); higher = thermal stabilisation; K562 lysate, 10 uM; active = over 0.2 and 3.5 SD of the protein, either way, in both replicates (recomputed)
Procedure, shortened: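 Pellets of K562 cells were dounce-homogenised in PBS pH 7.4 with 1 mM MgCl2, and the crude extract was held at 1 mg/mL protein for a 30 min treatment with 10 μM compound. Aliquots were heated for 3 min over 48°C-58°C and pooled before NP-40 was added to 0.5% at 4°C. The supernatant from 21,000xg for 90 min was quantified by TMTpro 16plex LC-MS/MS with channel sums equalised. Values are reported from duplicates as log-two fold change in thermal stability relative to solvent controls.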

Chain of UniProt Q16576 (Q16576 whole entry, looked up): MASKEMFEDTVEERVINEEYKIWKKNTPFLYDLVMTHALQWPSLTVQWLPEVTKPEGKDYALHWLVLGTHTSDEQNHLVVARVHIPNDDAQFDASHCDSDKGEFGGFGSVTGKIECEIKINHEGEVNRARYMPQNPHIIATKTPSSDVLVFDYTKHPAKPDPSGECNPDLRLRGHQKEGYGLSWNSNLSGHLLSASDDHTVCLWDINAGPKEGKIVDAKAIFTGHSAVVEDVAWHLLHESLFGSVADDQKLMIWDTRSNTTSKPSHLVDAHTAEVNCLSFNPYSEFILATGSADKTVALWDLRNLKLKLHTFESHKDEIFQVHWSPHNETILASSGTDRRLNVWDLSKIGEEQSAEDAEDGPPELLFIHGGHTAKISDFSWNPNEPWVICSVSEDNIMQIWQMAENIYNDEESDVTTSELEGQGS
Chain of UniProt P23921 (P23921 whole entry, looked up): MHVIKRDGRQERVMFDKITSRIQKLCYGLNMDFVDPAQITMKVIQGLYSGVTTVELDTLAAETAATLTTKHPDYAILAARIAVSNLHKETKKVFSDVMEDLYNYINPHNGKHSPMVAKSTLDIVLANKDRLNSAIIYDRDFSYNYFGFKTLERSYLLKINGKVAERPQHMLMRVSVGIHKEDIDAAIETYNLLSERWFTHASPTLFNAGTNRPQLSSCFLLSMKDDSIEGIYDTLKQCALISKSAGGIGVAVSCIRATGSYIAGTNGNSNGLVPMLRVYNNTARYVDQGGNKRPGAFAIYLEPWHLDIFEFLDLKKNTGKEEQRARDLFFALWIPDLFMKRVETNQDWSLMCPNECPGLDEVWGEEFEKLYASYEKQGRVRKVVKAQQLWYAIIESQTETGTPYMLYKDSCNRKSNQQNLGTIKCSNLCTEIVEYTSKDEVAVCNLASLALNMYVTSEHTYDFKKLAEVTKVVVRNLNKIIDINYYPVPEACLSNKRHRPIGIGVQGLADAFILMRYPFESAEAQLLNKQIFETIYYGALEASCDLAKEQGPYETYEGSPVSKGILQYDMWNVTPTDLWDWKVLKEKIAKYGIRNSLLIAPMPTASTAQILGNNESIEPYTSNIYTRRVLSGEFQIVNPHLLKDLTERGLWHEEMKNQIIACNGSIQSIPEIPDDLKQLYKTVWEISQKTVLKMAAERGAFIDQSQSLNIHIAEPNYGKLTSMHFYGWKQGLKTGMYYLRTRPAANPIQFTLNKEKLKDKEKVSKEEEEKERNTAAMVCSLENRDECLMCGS
Chain of UniProt P35250 (P35250 whole entry, looked up): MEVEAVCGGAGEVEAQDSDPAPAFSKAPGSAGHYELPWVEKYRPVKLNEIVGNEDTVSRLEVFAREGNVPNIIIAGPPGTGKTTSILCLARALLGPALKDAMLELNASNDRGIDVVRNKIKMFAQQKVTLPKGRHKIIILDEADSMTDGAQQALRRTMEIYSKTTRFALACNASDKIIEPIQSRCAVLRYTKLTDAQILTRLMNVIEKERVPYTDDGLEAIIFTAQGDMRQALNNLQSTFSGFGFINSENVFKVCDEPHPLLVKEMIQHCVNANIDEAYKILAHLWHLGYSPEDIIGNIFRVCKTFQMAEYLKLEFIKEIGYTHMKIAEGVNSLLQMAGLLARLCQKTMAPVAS
Chain of UniProt Q9NR31 (Q9NR31 whole entry, looked up): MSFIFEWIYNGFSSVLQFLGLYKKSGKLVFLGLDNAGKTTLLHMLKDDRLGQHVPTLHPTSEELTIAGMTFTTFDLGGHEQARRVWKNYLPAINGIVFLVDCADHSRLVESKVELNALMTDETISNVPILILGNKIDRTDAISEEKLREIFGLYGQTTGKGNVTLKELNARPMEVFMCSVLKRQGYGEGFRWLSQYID
Chain of UniProt P51812 (P51812 whole entry, looked up): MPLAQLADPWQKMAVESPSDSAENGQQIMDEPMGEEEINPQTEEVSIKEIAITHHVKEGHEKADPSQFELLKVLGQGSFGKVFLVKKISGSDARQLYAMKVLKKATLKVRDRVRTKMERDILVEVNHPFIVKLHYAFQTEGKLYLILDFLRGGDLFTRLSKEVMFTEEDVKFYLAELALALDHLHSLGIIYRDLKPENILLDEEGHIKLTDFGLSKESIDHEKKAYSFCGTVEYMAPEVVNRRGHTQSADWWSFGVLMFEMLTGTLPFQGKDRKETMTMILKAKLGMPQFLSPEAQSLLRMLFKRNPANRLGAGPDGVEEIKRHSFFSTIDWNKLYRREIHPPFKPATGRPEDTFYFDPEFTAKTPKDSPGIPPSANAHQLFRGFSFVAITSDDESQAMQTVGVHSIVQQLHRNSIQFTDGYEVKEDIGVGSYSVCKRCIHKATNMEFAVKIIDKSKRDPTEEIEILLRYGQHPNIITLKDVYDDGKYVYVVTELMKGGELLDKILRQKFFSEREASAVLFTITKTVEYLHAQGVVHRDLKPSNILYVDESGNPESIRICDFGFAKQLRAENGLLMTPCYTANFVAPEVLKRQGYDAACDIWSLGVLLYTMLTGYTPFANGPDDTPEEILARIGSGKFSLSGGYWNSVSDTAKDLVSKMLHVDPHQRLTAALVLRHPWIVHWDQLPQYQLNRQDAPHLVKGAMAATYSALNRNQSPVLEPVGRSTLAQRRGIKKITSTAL
Chain of UniProt P78406 (P78406 whole entry, looked up): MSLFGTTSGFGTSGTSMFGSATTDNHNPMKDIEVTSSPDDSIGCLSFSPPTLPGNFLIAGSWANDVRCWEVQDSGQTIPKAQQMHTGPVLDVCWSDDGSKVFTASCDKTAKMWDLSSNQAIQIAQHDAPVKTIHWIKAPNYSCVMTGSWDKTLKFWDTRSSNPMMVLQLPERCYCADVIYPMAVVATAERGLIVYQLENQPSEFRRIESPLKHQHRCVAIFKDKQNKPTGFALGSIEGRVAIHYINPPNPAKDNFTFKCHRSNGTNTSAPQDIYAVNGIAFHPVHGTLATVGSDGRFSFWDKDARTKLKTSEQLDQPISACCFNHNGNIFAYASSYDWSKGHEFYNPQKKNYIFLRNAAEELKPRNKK
Chain of UniProt Q86U06 (Q86U06 whole entry, looked up): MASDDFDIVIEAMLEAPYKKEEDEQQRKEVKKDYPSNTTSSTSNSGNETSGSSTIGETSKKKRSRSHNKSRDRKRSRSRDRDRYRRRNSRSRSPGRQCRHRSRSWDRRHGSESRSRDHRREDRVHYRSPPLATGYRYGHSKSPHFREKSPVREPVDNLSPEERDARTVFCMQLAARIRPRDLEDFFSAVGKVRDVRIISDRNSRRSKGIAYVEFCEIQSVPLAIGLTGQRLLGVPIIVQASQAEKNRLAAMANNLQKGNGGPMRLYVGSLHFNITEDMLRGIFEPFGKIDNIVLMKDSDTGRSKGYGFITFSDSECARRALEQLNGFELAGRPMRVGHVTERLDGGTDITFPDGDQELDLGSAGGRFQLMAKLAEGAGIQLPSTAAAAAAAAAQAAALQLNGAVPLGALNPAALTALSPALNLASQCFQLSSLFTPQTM
Chain of UniProt Q13530 (Q13530 whole entry, looked up): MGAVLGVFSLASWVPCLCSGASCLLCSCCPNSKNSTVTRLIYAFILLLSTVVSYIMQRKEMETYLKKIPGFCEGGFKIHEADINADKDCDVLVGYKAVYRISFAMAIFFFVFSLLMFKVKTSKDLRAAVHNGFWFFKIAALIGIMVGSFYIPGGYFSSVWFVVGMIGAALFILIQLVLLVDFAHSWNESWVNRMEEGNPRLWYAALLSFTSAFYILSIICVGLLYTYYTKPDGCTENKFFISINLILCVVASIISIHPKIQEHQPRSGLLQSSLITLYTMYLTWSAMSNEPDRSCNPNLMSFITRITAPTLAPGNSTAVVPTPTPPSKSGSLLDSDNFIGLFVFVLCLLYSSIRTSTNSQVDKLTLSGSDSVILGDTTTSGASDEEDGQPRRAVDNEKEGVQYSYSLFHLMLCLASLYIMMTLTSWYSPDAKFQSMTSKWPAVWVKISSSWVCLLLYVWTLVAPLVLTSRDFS
Chain of UniProt P53611 (P53611 whole entry, looked up): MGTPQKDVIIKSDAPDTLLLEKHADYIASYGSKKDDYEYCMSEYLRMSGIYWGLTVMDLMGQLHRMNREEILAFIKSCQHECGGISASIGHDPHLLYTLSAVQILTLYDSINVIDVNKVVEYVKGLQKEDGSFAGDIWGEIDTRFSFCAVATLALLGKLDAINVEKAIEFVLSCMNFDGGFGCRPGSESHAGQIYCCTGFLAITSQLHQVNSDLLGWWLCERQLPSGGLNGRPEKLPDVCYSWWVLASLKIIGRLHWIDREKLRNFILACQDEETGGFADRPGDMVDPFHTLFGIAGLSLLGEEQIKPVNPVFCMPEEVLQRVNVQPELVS
Chain of UniProt Q13546 (Q13546 whole entry, looked up): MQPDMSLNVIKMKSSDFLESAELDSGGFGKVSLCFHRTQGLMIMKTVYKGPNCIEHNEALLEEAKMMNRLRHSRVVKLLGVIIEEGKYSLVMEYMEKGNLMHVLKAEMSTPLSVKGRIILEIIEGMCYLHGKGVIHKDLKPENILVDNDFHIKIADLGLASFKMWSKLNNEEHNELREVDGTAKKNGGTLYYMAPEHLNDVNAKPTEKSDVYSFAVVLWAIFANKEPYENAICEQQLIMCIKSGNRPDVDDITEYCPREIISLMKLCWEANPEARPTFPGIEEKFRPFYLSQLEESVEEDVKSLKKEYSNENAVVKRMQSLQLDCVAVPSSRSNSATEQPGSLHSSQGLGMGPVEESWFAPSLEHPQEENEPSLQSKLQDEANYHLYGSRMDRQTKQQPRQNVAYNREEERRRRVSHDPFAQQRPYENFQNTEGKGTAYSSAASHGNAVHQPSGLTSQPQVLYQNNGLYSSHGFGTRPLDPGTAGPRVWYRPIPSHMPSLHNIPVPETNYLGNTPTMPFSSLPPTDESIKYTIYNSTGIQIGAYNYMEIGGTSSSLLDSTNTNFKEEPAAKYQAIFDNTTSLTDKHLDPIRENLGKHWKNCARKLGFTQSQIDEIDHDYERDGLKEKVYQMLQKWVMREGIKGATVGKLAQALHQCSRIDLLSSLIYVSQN
Chain of UniProt Q99643 (Q99643 whole entry, looked up): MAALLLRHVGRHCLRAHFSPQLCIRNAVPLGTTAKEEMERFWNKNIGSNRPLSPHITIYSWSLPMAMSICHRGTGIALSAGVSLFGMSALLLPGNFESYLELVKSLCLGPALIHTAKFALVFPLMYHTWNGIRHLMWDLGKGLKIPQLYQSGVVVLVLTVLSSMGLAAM

| Target | log2 fold change |
| --- | --- |
| RAPGEF2, A0A2R8YGD3 | -0.036 |
| RAB27A (UniProt P51159) | -0.059 |
| RPL31 (UniProt P62899) | -0.036 |
| RBBP7 isoform 2 (UniProt Q16576) | -0.035 |
| RAP1GAP isoform 4 (UniProt P47736) | 0.017 |
| RBM22 (UniProt Q9NW64) | -0.006 |
| RABGGTB (UniProt P53611) | 0.006 |
| RNF113A (UniProt O15541) | 0.007 |
| RPS6KA3 (UniProt P51812) | 0.039 |
| SERINC3 (UniProt Q13530) | -0.006 |
| RRM1 (UniProt P23921) | 0.001 |
| RDH11 (UniProt Q8TC12) | -0.045 |
| RABEPK (UniProt Q7Z6M1) | -0.01 |
| RAE1 (UniProt P78406) | 0.012 |
| RNPC3 (UniProt Q96LT9) | 0.01 |
| SAR1A (UniProt Q9NR31) | -0.009 |
| SCML2 (UniProt Q9UQR0) | -0.06 |

| Target | log2 fold change |
| --- | --- |
| RIOK3 (UniProt O14730) | -0.076 |
| RBM23 isoform 2 (UniProt Q86U06) | -0.065 |
| RAF1 isoform 2 (UniProt P04049) | -0.094 |
| RTN4IP1 (UniProt Q8WWV3) | -0.259 |
| RAD54L2 (UniProt Q9Y4B4) | -0.047 |
| RAP1B (UniProt F5GZG1) | -0.253 |
| RFC2 (UniProt P35250) | -0.012 |
| RBBP7 (UniProt Q16576) | 0.007 |
| RIPK1 (UniProt Q13546) | 0.248 (active) |
| SDHC (UniProt Q99643) | -0.006 |
| RPS6KB1 (UniProt P23443) | 0.001 |
| RALA (UniProt P11233) | -0.04 |
| RBMX (UniProt P38159) | -0.052 |
| SEC16A isoform 5 (UniProt O15027) | 0.006 |
| RPS4X (UniProt P62701) | -0.002 |
| RPLP0P6 (UniProt Q8NHW5) | 0.001 |
